AI-2 QS mod = Vibrio harveyi AI-2 quorum sensing modulators, primary screen, JMH597 strain, luminescence/OD600 ratio | Vibrio harveyi JMH597 AI-2 luminescence/OD600 ratio, 9 h; active compounds read low; strain lacks LuxN and CqsS sensors; 0 = neutral-control median | activity change, % at 7.5 µM | hit rate 0.4% among 300,000; in the data active = activity change below about -75%, passing the limit was not always enough; inconclusive = no clear call, values can overlap the other calls;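 note: luminescence divided by OD600 gain over 9 h not by final OD600 alone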
sPLA2-III inh = human group III sPLA2 inhibitors, primary screen, biochemical, QFRET, BODIPY PC-A2 liposome substrate; Group 3 secretory phospholipase A2 (Homo sapiens), Q9NZ20; QFRET BODIPY PC-A2 liposome hydrolysis, fluorescence; inhibition, % at 12.2 µM; hit rate 0.56% among 370,000; AID 743126, 2013;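 active = inhibition above mean plus 3 SD of compounds lying within the high and low control bounds, cut at about 19% in these data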;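 note: 0% = median of test compound wells and 100% = no enzyme DMSO wells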
ARNT-TACC3 inh = disruptors of ARNT/TACC3 protein interaction, primary screen, biochemical, AlphaScreen, single concentration. hit rate 0.66% among 390,000. AlphaScreen His-ARNT PAS-B/GST-TACC3 binding, luminescence; TACC3 fragment carries E629A point mutation. AID 623870, 2012. inhibition, % at 9.99 µM;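 active = mean inhibition of replicates at least 50% and at least half of replicates each reaching 50%; inconclusive = half or more replicates reach 50% but mean below 50%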;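 note: 0% = complete ARNT plus TACC3 wells and 100% = ARNT alone without TACC3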
Rin1-Abl PPI inh = inhibitors of Rin1-Abl protein binding, primary screen, biochemical, TR-FRET; inhibition, % at 7.35 µM; hit rate 0.4% among 360,000; AID 588664, 2011; in the data active = inhibition above about 5%, passing the limit was not always enough
Target sequence (P00519 whole entry, looked up): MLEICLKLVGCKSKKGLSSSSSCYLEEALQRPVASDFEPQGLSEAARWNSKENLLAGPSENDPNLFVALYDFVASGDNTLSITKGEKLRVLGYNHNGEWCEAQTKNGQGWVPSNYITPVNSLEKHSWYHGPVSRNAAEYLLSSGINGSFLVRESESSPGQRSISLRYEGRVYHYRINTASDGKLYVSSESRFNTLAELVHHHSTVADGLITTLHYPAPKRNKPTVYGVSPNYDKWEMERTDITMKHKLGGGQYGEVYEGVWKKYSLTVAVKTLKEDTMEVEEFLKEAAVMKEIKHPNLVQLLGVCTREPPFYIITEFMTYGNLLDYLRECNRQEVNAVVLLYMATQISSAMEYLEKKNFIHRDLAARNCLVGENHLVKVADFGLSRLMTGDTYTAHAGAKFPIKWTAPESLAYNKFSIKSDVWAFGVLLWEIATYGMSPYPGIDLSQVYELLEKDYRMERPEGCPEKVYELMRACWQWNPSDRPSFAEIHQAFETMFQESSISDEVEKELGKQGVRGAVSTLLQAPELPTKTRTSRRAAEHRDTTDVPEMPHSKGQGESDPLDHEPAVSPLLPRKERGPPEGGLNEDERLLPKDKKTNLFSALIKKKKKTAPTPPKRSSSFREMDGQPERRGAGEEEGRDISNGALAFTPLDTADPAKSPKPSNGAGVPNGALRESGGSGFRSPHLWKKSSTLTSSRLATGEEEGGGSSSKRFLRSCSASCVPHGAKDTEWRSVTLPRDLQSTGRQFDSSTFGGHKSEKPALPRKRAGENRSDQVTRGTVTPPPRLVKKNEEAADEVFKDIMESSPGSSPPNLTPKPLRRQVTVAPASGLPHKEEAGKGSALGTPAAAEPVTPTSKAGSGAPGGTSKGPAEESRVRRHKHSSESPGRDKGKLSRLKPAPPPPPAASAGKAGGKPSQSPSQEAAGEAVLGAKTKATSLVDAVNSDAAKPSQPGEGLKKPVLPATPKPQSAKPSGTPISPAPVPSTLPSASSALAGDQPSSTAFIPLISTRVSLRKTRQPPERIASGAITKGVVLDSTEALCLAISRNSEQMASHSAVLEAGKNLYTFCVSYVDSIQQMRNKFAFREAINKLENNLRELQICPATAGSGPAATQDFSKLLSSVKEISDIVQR
Target sequence (Q13671 whole entry, looked up): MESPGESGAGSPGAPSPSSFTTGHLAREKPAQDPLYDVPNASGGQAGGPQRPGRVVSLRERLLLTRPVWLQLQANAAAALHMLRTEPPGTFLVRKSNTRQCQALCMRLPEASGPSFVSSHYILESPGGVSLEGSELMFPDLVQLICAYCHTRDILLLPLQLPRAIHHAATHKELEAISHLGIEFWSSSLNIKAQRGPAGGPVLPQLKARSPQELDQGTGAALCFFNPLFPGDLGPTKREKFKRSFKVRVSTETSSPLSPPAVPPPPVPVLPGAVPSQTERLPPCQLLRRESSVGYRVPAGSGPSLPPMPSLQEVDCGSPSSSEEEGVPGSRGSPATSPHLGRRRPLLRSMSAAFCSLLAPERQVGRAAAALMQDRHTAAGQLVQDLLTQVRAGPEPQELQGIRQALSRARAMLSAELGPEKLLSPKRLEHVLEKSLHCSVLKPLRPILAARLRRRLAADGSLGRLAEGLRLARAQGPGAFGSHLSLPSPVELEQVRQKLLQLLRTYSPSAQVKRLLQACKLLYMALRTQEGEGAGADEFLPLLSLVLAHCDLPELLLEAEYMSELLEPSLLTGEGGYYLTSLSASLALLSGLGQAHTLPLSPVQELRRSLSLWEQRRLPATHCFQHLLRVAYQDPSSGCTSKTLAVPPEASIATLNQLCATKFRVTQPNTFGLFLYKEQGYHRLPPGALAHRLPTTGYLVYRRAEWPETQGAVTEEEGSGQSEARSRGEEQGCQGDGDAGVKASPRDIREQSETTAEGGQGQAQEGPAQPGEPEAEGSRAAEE
The depositor's hits bear a star; ? = inconclusive; · = no result given; ! = not active in a repeat. The list is not random: actives were taken first. Their share in the collection is about 1.5%.

SMILES | AI-2 QS mod | sPLA2-III inh | ARNT-TACC3 inh | Rin1-Abl PPI inh
COc1ccc(C(=O)OCC(=O)Nc2nnc(-c3ccccc3)o2)cc1 | 27.0 | -1.4 | · | 0.9
O=C(NCc1cccnc1)C(=O)c1c[nH]c2ccccc12 | 12.1 | 1.9 | -3.9 | -3.6
COC(=O)/C(=C/Nc1ccccc1)[N+](=O)[O-] | 13.2 | 1.1 | · | 1.1
COc1ccc2c(c1)-c1c(sn(-c3ccccc3)c1=S)C(C)(C)N2 | -19.7 | 18.3 | 7.3 | 0.8
C[C@@H]1CN([C@@H](C)CO)C(=O)c2cccc(NC(=O)Nc3ccccc3)c2O[C@H]1CN(C)Cc1ccncc1 | · | · | -3.1 | ·
O=C(CSc1ccc2nnc(-c3cccnc3)n2n1)NCC1CCCO1 (stereo not drawn) | 4.2 | 6.6 | -3.9 | -1.6
CC(NNC(=S)N1CCN(c2ccccn2)CC1)c1nccc2ccccc12 (stereo not drawn) | · | 13.1 | 63.4* | 1.0
CCCc1sc(N/N=C/c2ccccn2)nc1-c1ccc(F)cc1 | 33.0 | · | 67.0* | -0.8
CC(C)c1ccc(S(=O)(=O)/N=C2/C=C(Sc3ncn[nH]3)C(=O)c3ccccc32)cc1 | · | · | 40.2 | 7.7*
C[C@@H]1CCCCO[C@@H](CN(C)S(=O)(=O)c2cccs2)[C@@H](C)CN([C@H](C)CO)C(=O)c2cc(NC(=O)CCCCCC(=O)Nc3ccccc3N)ccc2O1 | · | · | -3.2 | ·
COC(=O)c1ccc(COc2ncnc3c(Cl)cc(Cl)cc23)o1 | -78.6* | -4.9 | 0.9 | 2.6
c1ccc(CNc2nc(-c3ccccn3)nc3ccccc23)cc1 | 2.5 | 9.6 | 70.2* | 2.1
C[C@H]1CN([C@@H](C)CO)C(=O)c2cccc(NS(C)(=O)=O)c2O[C@@H]1CN(C)Cc1ccc(Cl)c(Cl)c1 | · | · | 7.4 | ·
C#CCNC(=O)C[C@H]1C[C@@]2(C(=O)OC)C(=C[C@H](C(C)(C)C)O[C@@H]2C)N(CCCCCCCC)C1=O | · | 6.1 | · | ·
CNC(=O)C[C@@H]1CC[C@@H]2[C@H](COC[C@@H](O)CN2C(=O)Nc2cccc(OC)c2)O1 | · | · | 9.6 | ·
O=[N+]([O-])c1c(Nc2ccc(O)cc2)cc(Cl)c2nonc12 | -174.4* | 5.5 | 18.4 | -2.8
O=c1cnnc(N/N=C/C2CC=CCC2)[nH]1 (stereo not drawn) | 11.0 | 4.4 | 65.1* | -2.3
CCNc1nc(NCC)nc(C(=O)OCCO)n1 | 1.1 | 9.5 | 49.4* | -1.2
NC(=O)[C@@H]1[C@H]2C(=O)O[C@H](c3ccccc3)[C@H](c3ccccc3)N2[C@H](c2ccccc2OCCO)[C@@]12C(=O)Nc1ccccc12 | · | · | 12.0 | ·
CN1c2ccc(C#Cc3cccnc3)cc2[C@H]2[C@H](CCN2S(=O)(=O)c2ccccc2F)[C@@H]1CO | · | · | -2.6 | ·
CC(C)(C)C(=O)O/N=C(\N)c1ccc([N+](=O)[O-])s1 | -84.2* | 1.7 | -14.0 | -1.3
CC(=O)/C=C/n1c(=S)oc2ccccc21 | -96.3* | 7.5 | · | ·
C=CCNC(=S)N/N=C(\C)c1ccccn1 | -1.1 | -2.0 | 59.1* | -15.5
COc1ccc(NC(=O)N(C)C[C@H]2Oc3ccc(NC(=O)CCN4CCOCC4)cc3CC(=O)N([C@H](C)CO)C[C@H]2C)cc1 | · | · | 0.3 | ·
O=C(/C=C/c1ccccc1Cl)Nc1ccccc1 | -47.6 | -2.5 | -1.4 | -1.8
SMILES | AI-2 QS mod | sPLA2-III inh | ARNT-TACC3 inh | Rin1-Abl PPI inh
Cc1ccc(C(=O)NNC(=O)c2ccc(S(=O)(=O)N3CCCCC3)cc2)cc1 | · | -24.1 | -1.3 | 2.6
COc1ccc(C(=O)c2coc3c2C(=O)C(=O)c2ccccc2-3)cc1 | -91.6* | -2.1 | -0.8 | -0.3
CCN(CC)c1ccc(/C=C2/C(=O)ON=C2C)cc1 | 8.5 | 8.1 | 4.3 | -14.1
Cc1ccc(C(=O)NNC(=S)NC(=O)c2ccccc2)cc1 | -83.8* | 35.2* | 15.6 | -3.5
Cc1nc2ncccn2c1-c1csc(Nc2ccc(N(C)C)cc2)n1 | 10.0 | 12.4 | 18.4 | -3.3
COC(=O)/C(=C/Nc1ccc(O)cc1)[N+](=O)[O-] | 20.6 | -1.9 | 23.7* | 2.0
COC(Cc1nnc(SC)n1-c1ccc(Cl)cc1)OC | 13.4 | -5.6 | -3.6 | 1.0
Fc1ccc(N2CCN(/C=C/c3nnnn3-c3ccccc3)CC2)cc1 | 23.1 | 1.9 | -1.8 | 0.1
O=C(O)c1ccccc1OCCOc1ccccc1C(=O)O | -4.8 | 2.1 | 50.0* | 1.1
CC(C)C(C(=O)Nc1ncn[nH]1)N1C(=O)c2ccccc2C1=O (stereo not drawn) | 12.1 | 4.7 | 35.5* | -1.4
C[C@@H]1CN([C@H](C)CO)C(=O)Cc2cc(NC(=O)Cn3cnnn3)ccc2O[C@H]1CN(C)CC1CC1 | · | · | -1.6 | ·
C[C@H](CO)N1C[C@H](C)[C@@H](CN(C)C(=O)Nc2ccccc2)Oc2ncc(C#CC3CCCC3)cc2C1=O | · | · | -3.1 | ·
CO[C@@H]1CN(C)C(=O)c2cc(NS(=O)(=O)c3cccc(C)c3)ccc2OC[C@H](C)NC[C@H]1C | · | · | 2.2 | ·
C[C@H](CO)N1C[C@H](C)[C@H](CN(C)Cc2ccc3c(c2)OCO3)OCCCC[C@H](C)Oc2ccc(NC(=O)Nc3ccc(C(F)(F)F)cc3)cc2C1=O | · | · | 45.7* | ·
CC(=NNC(=S)N1CC2CCC(CC2)C1)c1ccncn1 | · | 6.5 | 58.4* | 2.8
Cc1ccc(C)c(SCC(=O)Nc2cccc(S(=O)(=O)N3CCOCC3)c2)c1 | · | -13.2 | -12.0 | 1.1
Nc1nc(Cl)nc2c1ncn2C1OC(CO)C(O)C1O (stereo not drawn) | · | 9.2 | · | 0.3
O=C(C[C@H]1C=C[C@H](NC(=O)Nc2ccc3c(c2)OCO3)[C@@H](CO)O1)NCc1ccc(F)cc1 | · | · | -9.2 | ·
Nc1c(N2CCOCC2)cc(Cl)c2nonc12 | -4.8 | 5.1 | 15.6 | -10.5
COc1cccc(CN2[C@@H]3CN(C(=O)CC(F)(F)F)c4ccccc4[C@@H]3[C@@H]2CO)c1 | · | · | 0.3 | ·
CCOC(=O)c1c(C)c(C(=O)NCc2ccccn2)c(C)n1CC | 15.8 | · | 47.7* | 2.0
C[C@H](CO)N1C[C@H](C)[C@@H](CN(C)C(=O)NC2CCCC2)Oc2ncc(Br)cc2C1=O | · | · | 0.6 | ·
COC(=O)c1cnn(-c2cc(Oc3cccc(C)c3)ncn2)c1N | -87.6* | 7.9 | -6.9 | -1.5
COc1ccc(CCNS(=O)(=O)c2ccc(Br)s2)cc1 | -77.9* | -21.5 | · | 2.8
COC(=O)C[C@H]1CC[C@H]2[C@H](COc3ccc(NC(=O)Nc4ccc(C)cc4)cc3C(=O)N2C)O1 | · | · | 13.1 | ·
O=C(CCN1CCCCC1)N[C@H]1CC[C@@H](CCn2cc(-c3ccc(F)cc3)nn2)O[C@@H]1CO | · | · | 4.5 | ·
CC(CNC(=O)CN1C(=O)CCSc2ccccc21)c1ccccc1 (stereo not drawn) | 19.0 | -0.8 | 4.3 | -2.6
O=C(COC(=O)c1cccs1)Nc1nnc(-c2ccccc2)o1 | 101.6 | 11.6 | 60.6* | 0.6
Oc1cc(-c2cccnc2)cc2cccnc12 | · | -6.4 | 65.0* | 3.9
Cc1ccc(Cl)cc1NC(=O)C[n+]1ccc(Cc2ccc([N+](=O)[O-])cc2)cc1 | 16.8 | -34.8 | 50.9* | 2.1

Compound activity (PubChem BioAssay)
